Assay results: PubChem BioAssay (NCATS)
Records with an inconclusive call do not appear. Activity calls are given as the source filed them. Unless noted, the call rests on the fitted dose curve.

Key:
[1] = qHTS assay for small molecule antagonists of peroxisome proliferator-activated receptor delta signaling (AID 588535; active means well fitted inhibition curve with a large enough effect in the signal ratio, with a control signal flat, not every such curve was filed as active; the % refers to the signal ratio;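 on max response: cells co-treated with a PPAR-delta agonist as stimulator during compound exposure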); details: HEK293T PPARd-UAS-bla, beta-lactamase FRET ratio, 18 h; 460 nm channel
Summary of the method: (§1)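 Titrations were run on PPAR-delta-UAS-bla HEK293T cells in charcoal/dextran-stripped serum, incubated 18 h at 37 C. CCF4 fluorescence (460/530 nm) after 2 h RT; Hill equation yields IC50 and maximal response.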

[2] = target: Peroxisome proliferator-activated receptor delta (Homo sapiens) (UniProt Q03181); assay: as above; details: HEK293T PPARd-UAS-bla, beta-lactamase FRET ratio, 18 h; series mostly up to 76.7 µM
Chain of Peroxisome proliferator-activated receptor delta (Homo sapiens) (Q03181 whole entry, looked up): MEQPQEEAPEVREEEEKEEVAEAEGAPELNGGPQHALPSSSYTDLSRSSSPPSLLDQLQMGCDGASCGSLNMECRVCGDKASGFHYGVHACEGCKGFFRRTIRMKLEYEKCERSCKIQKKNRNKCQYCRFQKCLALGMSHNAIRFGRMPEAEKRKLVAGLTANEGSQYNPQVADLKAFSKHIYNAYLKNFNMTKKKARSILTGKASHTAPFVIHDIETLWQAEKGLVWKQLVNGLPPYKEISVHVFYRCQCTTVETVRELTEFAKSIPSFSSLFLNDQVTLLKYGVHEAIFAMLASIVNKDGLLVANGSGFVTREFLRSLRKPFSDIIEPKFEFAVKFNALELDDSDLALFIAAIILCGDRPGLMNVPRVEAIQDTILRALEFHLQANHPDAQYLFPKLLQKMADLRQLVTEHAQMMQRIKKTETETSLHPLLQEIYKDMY
Summary of the method: as §1

[3] = target: Vitamin D3 receptor (Homo sapiens) (UniProt P11473); assay: qHTS assay for small molecule antagonists of vitamin D receptor signaling (AID 588541); details: HEK293T VDR-UAS-bla, beta-lactamase ratio, antagonist mode; series mostly up to 76.7 µM;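 further: receptor activated by calcitriol during compound treatment; on the % scale 0 is the no-effect control and ±100 the full control effect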
Chain of Vitamin D3 receptor (Homo sapiens) (P11473 whole entry, looked up): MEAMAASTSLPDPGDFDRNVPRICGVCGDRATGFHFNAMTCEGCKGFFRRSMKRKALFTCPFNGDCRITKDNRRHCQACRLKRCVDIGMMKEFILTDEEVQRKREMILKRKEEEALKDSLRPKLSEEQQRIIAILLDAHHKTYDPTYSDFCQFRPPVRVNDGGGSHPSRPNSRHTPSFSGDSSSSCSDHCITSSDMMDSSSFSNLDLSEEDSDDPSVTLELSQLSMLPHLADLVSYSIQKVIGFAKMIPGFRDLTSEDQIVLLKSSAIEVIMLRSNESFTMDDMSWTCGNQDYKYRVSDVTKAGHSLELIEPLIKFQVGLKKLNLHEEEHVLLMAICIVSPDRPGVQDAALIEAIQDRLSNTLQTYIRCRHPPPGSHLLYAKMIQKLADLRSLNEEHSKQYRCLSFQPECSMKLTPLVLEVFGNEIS
Summary of the method: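 Antagonist-mode beta-lactamase reporter assay: HEK293T VDR-UAS-bla cells were exposed to titrated compound alongside 1-alpha,25-dihydroxyvitamin D3 at 3 nM final for 16 h. Values were normalized to the 50 nM agonist control and DMSO basal, with IC50 and efficacy from Hill equation fits.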

[4] = target: Vitamin D3 receptor (Homo sapiens) (UniProt P11473); assay: qHTS assay for small molecule agonists of vitamin D receptor signaling (AID 588543); details: HEK293T VDR-UAS-bla, beta-lactamase ratio, 16 h; series mostly up to 76.8 µM;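 further: 0% = DMSO basal and 100% = reference agonist control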
Summary of the method: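 Reporter cells (HEK293T, VDR-UAS-bla) were seeded in medium with 2% charcoal-stripped serum and incubated 5 h, then compounds in concentration series were added for 16 h at 37 °C. Stimulation was scaled between DMSO basal and 50 nM 1α,25-dihydroxyvitamin D3.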

[5] = qHTS assay for small molecule agonists of retinoid X receptor alpha signaling (AID 588544); details: HEK293T RXRa-UAS-bla, beta-lactamase reporter, 18 h; 530 nm emission;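 on activation: 0% = DMSO basal wells and 100% = reference agonist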
[6] = target: Retinoic acid receptor RXR-alpha (Homo sapiens) (UniProt P19793); assay: as above; details: HEK293T RXRa-UAS-bla, beta-lactamase reporter, 18 h; series mostly up to 76.7 µM
Chain of Retinoic acid receptor RXR-alpha (Homo sapiens) (P19793 whole entry, looked up): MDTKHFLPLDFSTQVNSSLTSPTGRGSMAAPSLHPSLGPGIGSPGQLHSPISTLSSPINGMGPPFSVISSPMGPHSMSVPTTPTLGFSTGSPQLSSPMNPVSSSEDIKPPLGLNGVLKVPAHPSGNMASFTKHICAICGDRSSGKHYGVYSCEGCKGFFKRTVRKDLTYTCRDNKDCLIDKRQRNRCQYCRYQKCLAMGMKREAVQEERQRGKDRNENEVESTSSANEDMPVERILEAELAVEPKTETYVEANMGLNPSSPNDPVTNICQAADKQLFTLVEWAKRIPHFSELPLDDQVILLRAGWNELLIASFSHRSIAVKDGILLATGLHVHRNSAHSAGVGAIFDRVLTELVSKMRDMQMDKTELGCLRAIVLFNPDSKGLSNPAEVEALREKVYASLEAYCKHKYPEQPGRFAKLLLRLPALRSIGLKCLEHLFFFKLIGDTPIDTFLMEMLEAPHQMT

[7] = target: Thyroid hormone receptor beta (Homo sapiens) (UniProt P10828); assay: qHTS assay for small molecule agonists of thyroid hormone receptor beta signaling (AID 588545); details: TR-UAS-bla GripTite HEK 293, beta-lactamase ratio, agonist mode, 18 h; series mostly up to 76.7 µM
Chain of Thyroid hormone receptor beta (Homo sapiens) (P10828 whole entry, looked up): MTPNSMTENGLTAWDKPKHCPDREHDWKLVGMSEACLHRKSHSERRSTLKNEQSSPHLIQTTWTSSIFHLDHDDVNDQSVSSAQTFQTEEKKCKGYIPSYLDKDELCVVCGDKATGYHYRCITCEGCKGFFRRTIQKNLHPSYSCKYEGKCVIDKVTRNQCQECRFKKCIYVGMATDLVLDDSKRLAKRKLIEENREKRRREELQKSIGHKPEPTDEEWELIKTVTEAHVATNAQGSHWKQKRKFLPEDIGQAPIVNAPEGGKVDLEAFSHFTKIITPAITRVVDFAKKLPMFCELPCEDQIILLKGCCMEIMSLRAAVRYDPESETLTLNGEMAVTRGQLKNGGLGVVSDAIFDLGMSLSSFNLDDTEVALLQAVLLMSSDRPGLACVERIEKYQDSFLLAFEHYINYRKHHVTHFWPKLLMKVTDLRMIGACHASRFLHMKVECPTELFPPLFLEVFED
Summary of the method: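 Agonist activity was read as beta-lactamase CCF4 fluorescence (405 ex, 460/530 em), scaled between DMSO (0%) and 10 nM T3 (100%), then Hill-fitted for EC50 and efficacy. HEK 293 TR-UAS-bla cells in 2% charcoal/dextran FBS medium were exposed 18 h at 37 C.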

[8] = qHTS assay for small molecule antagonists of retinoid X receptor alpha signaling (AID 588546; active means well fitted inhibition curve with a large enough effect in the signal ratio, with a control signal flat, not every such curve was filed as active; the % refers to the signal ratio;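 further: cells stimulated with 9-cis-retinoic acid as agonist; on the % scale 0 is the no-effect control and ±100 the full control effect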); details: HEK293T RXRa-UAS-bla, beta-lactamase ratio, antagonist mode; measured here: W530 green channel, cytotoxicity proxy
Summary of the method: (§2)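 Beta-lactamase reporter inhibition, read as CCF4 fluorescence ratio (ex 405, em 460/530 nm) after 2 h at RT. HEK293T UAS-bla cells, 2500/well, were stimulated with 9-cis-RA at 500 or 100 nM final alongside test compound for 18 h at 37 C.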

[9] = target: Retinoic acid receptor RXR-alpha (Homo sapiens) (UniProt P19793); assay: as above; details: HEK293T RXRa-UAS-bla, beta-lactamase ratio, antagonist mode
Summary of the method: as §2

[10] = qHTS assay for small molecule activators of the p53 signaling pathway (AID 651743; active means well fitted activation curve with a large enough effect in the signal ratio, not every such curve was filed as active; the % refers to the signal ratio; further: % of control where 0% means no effect); details: HCT-116 p53RE-bla, beta-lactamase FRET ratio, 16 h; activation: stronger effect = higher value
Summary of the method: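 After 16 hours compound treatment at 37 C, HCT-116 cells stably expressing p53RE-driven beta-lactamase were loaded with LiveBLAzer B/G FRET substrate for 2 hours at room temperature. Fluorescence intensity served as the p53 activation read-out.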

[11] = qHTS assay for small molecule activators of the nuclear factor-kappa B (NF-kB) signaling pathway (AID 651749; active means well fitted activation curve with a large enough effect in the signal ratio; the % refers to the signal ratio; further: % of control where 0% means no effect); details: NF-kB-bla ME-180 cells, beta-lactamase FRET ratio, 16 h; activation: stronger effect = higher value
Summary of the method: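 Activation measured after 16 hr compound treatment at 37C, 5% CO2, of 2,000 ME-180 cells/well stably expressing an NF-kB response element–driven beta-lactamase reporter, via FRET-disruption fluorescence.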

[12] = qHTS assay for environmental chemicals that activate the Aryl hydrocarbon Receptor (AhR) signaling pathway (AID 651777; active means well fitted curve in the direction sought with a large enough effect; an effect the other way counts as inactive or inconclusive; further: % of control where 0% means no effect; nearly all actives have a fitted effect of over 15% in size); details: 1A2-DRE human hepatoma cells, luciferase, 24 h; activation: stronger effect = higher value
Summary of the method: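 Human hepatoma 1A2-DRE cells stably carrying a DRE/CYP1A2 promoter–luciferase reporter, 1,200 cells/well, exposed to compound 24 hr at 37 C. Luciferase read by One-Glo luminescence after 30 min at room temperature; increased signal marks AhR activation.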

[13] = qHTS assay for small molecule agonists of the antioxidant response element (ARE) signaling pathway measured by Nrf2-dependant transcriptional activity (AID 720636; active means well fitted curve in the direction sought with a large enough effect in the repeat runs; an effect the other way counts as inactive or inconclusive; further: % of control where 0% means no effect); details: ARE-luc HepG2, Nrf2 luciferase reporter, 16 h; series mostly up to 92.4 µM
Summary of the method: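 ARE-luc HepG2 cells carrying an Nrf2-responsive luciferase reporter, in medium with 1% dialyzed FBS, exposed to compound for 16 hr at 37 C, 5% CO2. Luminescence read 30 min after ONE-Glo addition.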

[14] = qHTS assay for small molecule agonists of the antioxidant response element (ARE) signaling pathway measured by Nrf2-dependant transcriptional activity - cell viability counter screen (AID 720653; active means well fitted curve in the direction sought with a large enough effect in the repeat runs; an effect the other way counts as inactive or inconclusive; further: on the % scale 0 is the no-effect control and ±100 the full control effect); details: ARE-bla HepG2 viability, CellTiter-Glo ATP luminescence, 16 h; max response: stronger effect = lower value
Summary of the method: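 Cytotoxicity counter screen: intracellular ATP quantified by CellTiter-Glo luminescence in the same ARE-bla HepG2 plates, after 16 h compound exposure and a 2 h beta-lactamase substrate step.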

[15] = qHTS assay for cell viability of HEK293 cells (AID 743288; active means well fitted curve in the direction sought with a large enough effect; an effect the other way counts as inactive or inconclusive; further: on the % scale 0 is the no-effect control and ±100 the full control effect; nearly all actives have a fitted effect of over 50% in size); details: ATP luminescence (CellTiter-Glo), 18 h; max response: stronger effect = lower value
Summary of the method: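 Viable-cell counts were inferred from luciferase-based ATP content in HEK293 cells seeded at 2,000/well, pre-incubated ≥5 h, then dosed with DMSO-solubilised compounds for 18 h at 37 C.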

[16] = qHTS assay for cell viability of the p53RE-bla HCT-116 cell line (AID 743292; active means well fitted curve in the direction sought with a large enough effect; an effect the other way counts as inactive or inconclusive; further: on the % scale 0 is the no-effect control and ±100 the full control effect; nearly all actives have a fitted effect of over 55% in size); details: p53RE-bla HCT-116 viability, ATP luminescence, 16 h; series mostly up to 95 µM
Summary of the method: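 CellSensor p53RE-bla HCT-116 cells (4,000/well) pre-incubated 5 h at 37 C, then exposed to compounds in DMSO for 16 h at 37 C. Viability read as ATP content by CellTiter-Glo luminescence after 30 min at room temperature.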

[17] = target: Nuclear receptor subfamily 1 group I member 2 (Rattus norvegicus) (UniProt Q9R1A7); assay: qHTS assay for small molecule activators of the rat pregnane X receptor (rPXR) signaling pathway (AID 651751; call rule not given here; further: 0% is about no effect); details: rPXR reporter cells, luciferase (One-Glo), 24 h
Chain of Nuclear receptor subfamily 1 group I member 2 (Rattus norvegicus) (Q9R1A7 whole entry, looked up): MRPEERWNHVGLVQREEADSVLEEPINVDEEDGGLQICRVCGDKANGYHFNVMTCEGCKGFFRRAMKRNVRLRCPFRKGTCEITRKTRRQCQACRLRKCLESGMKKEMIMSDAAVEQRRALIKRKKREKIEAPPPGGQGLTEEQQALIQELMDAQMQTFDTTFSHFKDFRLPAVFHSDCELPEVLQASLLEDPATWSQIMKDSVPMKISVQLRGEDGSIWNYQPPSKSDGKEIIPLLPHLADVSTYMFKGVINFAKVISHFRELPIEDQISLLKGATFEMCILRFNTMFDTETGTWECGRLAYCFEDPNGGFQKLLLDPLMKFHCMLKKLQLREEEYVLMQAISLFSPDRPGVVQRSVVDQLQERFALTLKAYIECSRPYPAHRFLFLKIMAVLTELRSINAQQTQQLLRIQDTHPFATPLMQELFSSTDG

[18] = qHTS assay for small molecule activators of the human pregnane X receptor (PXR) signaling pathway (AID 720659; call rule not given here; further: 0% is about no effect); details: DPX-2 HepG2 CYP3A4-luciferase, 24 h; series mostly up to 92.3 µM
[19] = target: Thyroid hormone receptor beta (Homo sapiens) (UniProt P10828); assay: qHTS assay for small molecule antagonists of thyroid hormone receptor beta signaling (AID 588547; active means well fitted inhibition curve with a large enough effect in the signal ratio, with a control signal flat, not every such curve was filed as active; the % refers to the signal ratio;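 further: cells stimulated with 0.4 nM T3 agonist during compound exposure; on the % scale 0 is the no-effect control and ±100 the full control effect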); details: TR-UAS-bla HEK293, beta-lactamase ratio, antagonist mode, 18 h
Summary of the method: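 Inhibition of T3-driven (0.4nM final) beta-lactamase reporter activity was measured over 0.59 nM to 92 uM compound after 18 h at 37 C. The cells were GripTite HEK293 TR-UAS-bla in charcoal/dextran-stripped serum, with CCF4 ratio read-out and IC50 from Hill fits.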

[20] = target: Peroxisome proliferator-activated receptor alpha (Homo sapiens) (UniProt Q07869); assay: qHTS assay for small molecule agonists of the peroxisome proliferator-activated receptor alpha (PPARalpha) signaling pathway (AID 651778; active means well fitted curve in the direction sought with a large enough effect; an effect the other way counts as inactive or inconclusive; further: potency means the concentration at half of the fitted maximal effect; on max response: % of control where 0% means no effect); details: PathHunter PPARalpha complementation, chemiluminescence, 6 h; max response: stronger effect = higher value
Chain of Peroxisome proliferator-activated receptor alpha (Homo sapiens) (Q07869 whole entry, looked up): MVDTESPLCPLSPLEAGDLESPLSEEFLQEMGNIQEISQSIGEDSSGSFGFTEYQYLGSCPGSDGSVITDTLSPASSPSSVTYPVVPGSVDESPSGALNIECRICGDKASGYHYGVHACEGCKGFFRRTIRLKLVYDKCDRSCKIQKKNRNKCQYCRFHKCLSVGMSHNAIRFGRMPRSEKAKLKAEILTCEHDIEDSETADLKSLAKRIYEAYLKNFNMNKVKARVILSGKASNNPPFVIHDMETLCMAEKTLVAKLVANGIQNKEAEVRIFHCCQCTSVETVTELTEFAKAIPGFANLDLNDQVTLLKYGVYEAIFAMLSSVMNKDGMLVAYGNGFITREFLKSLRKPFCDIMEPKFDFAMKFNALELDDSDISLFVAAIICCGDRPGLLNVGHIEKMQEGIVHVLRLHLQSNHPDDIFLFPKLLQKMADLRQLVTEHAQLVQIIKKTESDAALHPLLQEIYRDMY
Summary of the method: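 Chemiluminescence from complemented enzyme reported PPARalpha activation in cells after 6 hr of compound treatment at 37 C. The detection reagent was incubated for 60 min at room temperature, and compounds were scored as agonists.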

O=C=NCCCCCCN=C=O
-6.96%: max response [8]
inactive: Potency [2] | Potency [3] | outcome [4] | Potency [6] | Potency [7] | max response [9] -6.2% | activation [10] 1.63% | activation [11] 0.731% | activation [12] -0.825% | Potency [13] | max response [14] -0.323% | max response [15] -9.94% | Potency [16] | max response [17] -0.542% | outcome [18]
15.2%: max response [1]
-10.7%: max response [5]

CO[Si](CCCOCC1CO1)(OC)OC (stereo not drawn)
-16.2%: max response [5]
inactive: Potency [2] | Potency [3] | Potency [6] | Potency [7] | max response [9] -3% | activity change % (negative = inhibition) [19] 7.57% | activation [10] 1.09% | activation [11] -2.38% | activation [12] -0.88% | Potency [13] | max response [14] -2.05% | max response [15] -2.39%
-4.61%: max response [8]
37.6%: max response [1]
active: Potency [20] 39.8 µM

CC(C)=CCC/C(C)=C\CO
inactive: Potency [2] | Potency [3] | outcome [4] | Potency [6] | Potency [7] | activity change % (negative = inhibition) [19] -2.03% | activation [10] 1.13% | activation [11] -1.2% | activation [12] 0.559% | max response [20] -0.763% | Potency [13] | max response [14] -3.82% | max response [15] -0.935% | Potency [16] | max response [17] 2.57%
-16.1%: max response [5]
-11.3%: max response [8]
2.44%: max response [1]

OCc1cccc(Oc2ccccc2)c1
inactive: Potency [2] | Potency [3] | outcome [4] | Potency [6] | Potency [7] | max response [9] 9.52% | activity change % (negative = inhibition) [19] 9.19% | activation [10] -1.52% | activation [11] 2.29% | activation [12] 1.11% | max response [20] -0.0897% | Potency [13] | max response [15] 2.32% | Potency [16] | max response [17] -3.09% | outcome [18]
-14.1%: max response [8]
-8.28%: max response [5]
-2.37%: max response [1]

CO[Si](CCCNCCN)(OC)OC
inactive: Potency [2] | Potency [3] | outcome [4] | Potency [6] | Potency [7] | max response [9] 2.04% | activity change % (negative = inhibition) [19] 7.69% | max response [20] 0.748% | Potency [13] | max response [14] 2.71% | max response [15] -6.23% | Potency [16] | max response [17] 4.5% | outcome [18]
-7.95%: max response [8]
7.5%: max response [5]
40.3%: max response [1]
